Each structure is given as a SMILES string. Compounds without any hit were thinned out: in the full panel of roughly 83,000, 20% have a hit.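 Each cell line was grown in a 96-well plate and treated with one concentration of compound for 48 hours. Values below 10 were considered active.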 Unmarked numbers belong to inactive results. The source made the active and inactive calls.

The experiment deals with NCI-H23 lung. Briefly: NCI-60 one-dose screen, 48 h (100 = growth as untreated, 0 = no growth, -100 = all killed). To be noted: 10 µM unless noted.
For `Fc1ccc(COc2ccc(Nc3ncnc4sc5c(c34)CCCC5)cc2)cc1`, the growth was 99.4%. The result for `COc1cc(C2Cc3ncccc3-c3[nH]c(=O)c4cccnc4c32)cc(OC)c1OC` (configuration not stated) reads 35.3%. Regarding `O=C(c1ccc(Cl)cc1Cl)N1c2ccccc2Sc2ccccc21`, the growth was 73.5%. Under `O=C(N/N=C/c1ccc([N+](=O)[O-])cc1)c1ccc2nc(-c3ccc(Cl)cc3)[nH]c2c1` stands 16.2%; under `O=C(NCc1ccccc1O)c1cccc2ccccc12`, 47.8%. Take `CC1=C(C(=O)n2c3ccccc3c3ccccc32)C(c2cccc([N+](=O)[O-])c2)C(C(=O)n2c3ccccc3c3ccccc32)=C(C)N1`: the growth was 91.9%. As to `COc1ccc(/C=C/C(=O)c2ccc(NC(=O)CSc3nnc(-c4cc(-c5ccccc5)nc5ccccc45)n3-c3ccccc3)cc2)cc1`, the growth is 93.2%.

`Cn1cc(-c2nc(-c3c[nH]c4ccncc34)cs2)c2cc(Br)ccc21`: the growth was -64.2% (active). The result for `C#Cc1cccc(Oc2ccc(NC(=O)CCl)cc2)c1` reads 20.7% [8.25 µM]; that for `CC1(C)CC[C@]2(C(=O)N3CCOCC3)CC[C@]3(C)C(=CC[C@@H]4[C@@]5(C)C/C(=C/c6ccncc6)C(=O)C(C)(C)[C@@H]5CC[C@]43C)[C@@H]2C1`, 19.5%; that for `CC(C)c1ccc(NC(=O)Nc2ccc(NC(=O)c3ccccc3N)cc2)cc1`, 59.5%. For `Cc1cc(C(=O)Nc2cc(Nc3ncccc3-c3ncnc4nc[nH]c34)ccc2F)cc(C(F)(F)F)c1`, the growth is 25.2%.

These data come from PubChem BioAssay (NCI).
